Activity calls are given as the source filed them. Rule as the data show it, unless noted: active = nuclear beta-catenin stimulation mostly above about 4.2% (no sharp cut-off); inactive = mostly below about 10%.

This is an account of results in PubChem BioAssay.

A short description of assay [1]: stimulators of nuclear beta-catenin in C2C12, primary screen, imaging, WNT3A-conditioned medium, mouse C2C12, NPC library (AID 1117326). Also: reference of the scale not given here. As to conditions: stronger effect = higher value.
The nature of assay [2]: stimulators of insulin release from INS-1E, primary screen, cell-based, 5 mM glucose, NPC library (AID 1117329;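 active = compound raises insulin release from rat beta cells at 5 mM glucose, no numeric limit stated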; also: reference of the scale not given here). The conditions noted are these: rat INS-1E insulin secretion, at 10 µM, stronger effect = higher value.
The nature of assay [3]: growth inhibition of GSK3B-pretreated HCT116 cells – cell-based, CellTiter-Glo, 0.2 to 20 µM (AID 1117336;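 active = compounds lowering colon cancer cell viability after pretreatment blocking the GSK3B kinase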). As to conditions: HCT116 viability after GSK3B inhibitor, at 20 µM, stronger effect = higher value. Background: In ATP-based viability assays light output follows the ATP content of the culture.
A short description of assay [4]: inhibition of endothelial tube formation, primary screen, imaging, VEGF stimulated, CD31 staining, tube area, NPC library (AID 1117340;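 active = compound that reduces growth-factor-driven endothelial tube area in a mixed cell culture, no cutoff stated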). As to conditions: VEGF-stimulated ADSC/ECFC co-culture, at 10 µM, stronger effect = higher value.
Assay [5] can be described thus: glucagon-like peptide 1 release enhancers, primary assay, NCI-H716 cell line, NPC library (AID 1117341;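 active = compound raises GLP1 secretion from the human gut endocrine cells, with no numeric limit stated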; also: reference of the scale not given here). As to conditions: NCI-H716 cells, at 10 µM, stronger effect = higher value.
The nature of assay [6]: HCT116 colon cancer cell growth inhibition, primary screen, CellTiter-Glo luminescence, NPC library (AID 1117342;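 active = compounds that lower survival of HCT116 colon cancer cells in the luminescence readout, no numeric limit stated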). The conditions noted are these: at 20 µM (top of the series).
Assay [7] in a line: CellTiter-Glo luminescent readout of SW480 viability loss, NPC library primary (AID 1117343;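 active = compounds that lower viability of the colon cancer cells in the luminescence readout, with no numeric limit stated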). The conditions noted are these: CellTiter-Glo luminescence; at 20 µM (top of the series).
A short description of assay [8]: decreased DLD-1 cellular survival, CellTiter-Glo luminescent readout, NPC compound collection, primary HTS (AID 1117346;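 active = compounds that lower survival of DLD-1 colon cancer cells in the luminescence readout, no cutoff given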). The conditions noted are these: DLD-1 viability, CellTiter-Glo luminescence; at 20 µM (top of the series).

For `CO/N=C(/C(=O)N[C@@H]1C(=O)N2C(C(=O)[O-])=C(C[n+]3ccn4ncccc43)CS[C@H]12)c1nsc(N)n1`, the nuclear beta-catenin stimulation in assay [1] (at 10 µM) is 2% (inactive); in assay [1] (stimulation, at 2 µM), -1%. The insulin secretion stimulation in assay [2] is 3.45% (inactive). Besides, in assay [3], the viability decrease was 16.4% (inactive). For the same compound, the tube area decrease in assay [4] is -10.7% (inactive). The GLP1 secretion stimulation in assay [5] was -1.2% (inactive). For the same compound, the inhibition of viability in assay [6] was -21.9% (inactive). Moreover, the results for the viability decrease (inhibition) in assay [7] and in assay [8] were -3.8% (inactive) and -6.6% (inactive), respectively.

As for `O=C(O)c1ccccc1S`, the nuclear beta-catenin stimulation in assay [1] (at 10 µM) was 4.7% (inactive); in assay [1] (stimulation, at 2 µM), -1.3%. For the same compound, in assay [2], the insulin secretion stimulation is -0.1% (inactive). The viability decrease in assay [3] was 1% (inactive). For the same compound, the tube area decrease in assay [4] is 13.4% (inactive). In addition, the GLP1 secretion stimulation in assay [5] is -1.4% (inactive). Further, the inhibition of viability in assay [6] is 2.1% (inactive). The values for the viability decrease (inhibition) in assay [7] and in assay [8] were 31.6% (inactive) and -3.4% (inactive), respectively.

With `CC(C)=CCC/C(C)=C/CC/C(C)=C/CCC(=O)OC/C=C(\C)CCC=C(C)C`, the nuclear beta-catenin stimulation in assay [1] (at 10 µM) is 0.5% (inactive); in assay [1] (stimulation, at 2 µM), 0.6%. For the same compound, the insulin secretion stimulation in assay [2] is 5.2% (inactive). Moreover, the viability decrease in assay [3] is -4.2% (inactive). Also, in assay [4], the tube area decrease was -4.6% (inactive). In addition, the GLP1 secretion stimulation in assay [5] is 3.3% (inactive). Moreover, in assay [6], the inhibition of viability is 1.5% (inactive). The viability decrease (inhibition) is -3.7% (inactive) in assay [7] and 2% (inactive) in assay [8].

As to `CCN1CCN(C(=O)N[C@@H](C(=O)N[C@@H]2C(=O)N3[C@@H]2SC(C)(C)[C@H]3C(=O)O)c2ccccc2)C(=O)C1=O`, the nuclear beta-catenin stimulation in assay [1] (at 10 µM) is 0.2% (inactive); in assay [1] (stimulation, at 2 µM) it was 0.9%. In addition, the insulin secretion stimulation in assay [2] is -0.5% (inactive). Moreover, in assay [3], the viability decrease was -21.3% (inactive). Also, the tube area decrease in assay [4] was -12.7% (inactive). In assay [5], the GLP1 secretion stimulation is -0.4% (inactive). Also, in assay [6], the inhibition of viability is 23.9% (inactive). In addition, the results for the viability decrease (inhibition) in assay [7] and in assay [8] were 8.3% (inactive) and -5.2% (inactive), respectively.

In the case of `CCNC(=O)NCc1cccc(Cl)c1`, the nuclear beta-catenin stimulation in assay [1] (at 10 µM) is -1.7% (inactive); in assay [1] (stimulation, at 2 µM), -0.5%. For the same compound, in assay [2], the insulin secretion stimulation was 2.2% (inactive). Also, the viability decrease in assay [3] was -2% (inactive). In addition, the tube area decrease in assay [4] is 13.7% (inactive). Also, in assay [5], the GLP1 secretion stimulation is -2.9% (inactive). For the same compound, in assay [6], the inhibition of viability was 1.1% (inactive). The viability decrease (inhibition) in assay [7] is 1.2% (inactive); in assay [8], -6.8% (inactive).

For `C[C@@H](O)[C@H](N)C(=O)O`, the nuclear beta-catenin stimulation in assay [1] (at 10 µM) was 0.7% (inactive); in assay [1] (stimulation, at 2 µM), 0.7%. Moreover, the insulin secretion stimulation in assay [2] was -1.9% (inactive). In assay [3], the viability decrease was -7.25% (inactive). Moreover, the tube area decrease in assay [4] was -11.2% (inactive). For the same compound, the GLP1 secretion stimulation in assay [5] was 1.6% (inactive). The inhibition of viability in assay [6] was -31.1% (inactive). Moreover, the viability decrease (inhibition) in assay [7] was 13.3% (inactive); in assay [8], 12.6% (inactive).

Take `CC(C)Cc1ccc(C(C)C(=O)OCc2ccccn2)cc1` (centres undefined): the nuclear beta-catenin stimulation in assay [1] (at 10 µM) was -0.2% (inactive); in assay [1] (stimulation, at 2 µM), 1.5%. Moreover, in assay [2], the insulin secretion stimulation was -0.3% (inactive). In addition, the viability decrease in assay [3] was -24% (inactive). In assay [4], the tube area decrease was -19.1% (inactive). Also, the GLP1 secretion stimulation in assay [5] was 0.1% (inactive). Besides, the inhibition of viability in assay [6] is 22.8% (inactive). In addition, the viability decrease (inhibition) was 40.9% (inactive) in assay [7] and 19.1% (inactive) in assay [8].

Take `NS(=O)(=O)c1cc2c(cc1Cl)CN(C1CCCCC1)C2=O`: the nuclear beta-catenin stimulation in assay [1] (at 10 µM) is -0.9% (inactive); in assay [1] (stimulation, at 2 µM) it was -0.3%. The insulin secretion stimulation in assay [2] is -0.2% (inactive). The viability decrease in assay [3] was -0.4% (inactive). Moreover, the tube area decrease in assay [4] is -3.4% (inactive). Besides, the GLP1 secretion stimulation in assay [5] was 1.4% (inactive). In addition, in assay [6], the inhibition of viability is -2.17% (inactive). For the same compound, the viability decrease (inhibition) was -0.2% (inactive) in assay [7] and -3.8% (inactive) in assay [8].

As to `COC1=C(OC)C(=O)C(CC=C(C)CCC=C(C)CCC=C(C)CCC=C(C)CCC=C(C)CCC=C(C)CCC=C(C)CCC=C(C)CCC=C(C)CCC=C(C)C)=C(C)C1=O`, the nuclear beta-catenin stimulation is 0.8% (inactive) in assay [1] (at 10 µM) and 1.2% in assay [1] (stimulation, at 2 µM). In assay [2], the insulin secretion stimulation is 3.9% (inactive). In addition, in assay [3], the viability decrease is 13.5% (inactive). The tube area decrease in assay [4] is -5.2% (inactive). Also, in assay [5], the GLP1 secretion stimulation is 1.9% (inactive). The inhibition of viability in assay [6] is 4.6% (inactive). The figures for the viability decrease (inhibition) in assay [7] and in assay [8] were -7.3% (inactive) and 1.9% (inactive), respectively.

On to `CC(C)NC(=O)c1ccc(C=O)cc1`, for which the nuclear beta-catenin stimulation in assay [1] (at 10 µM) is 0% (inactive); in assay [1] (stimulation, at 2 µM), -0.8%. For the same compound, in assay [2], the insulin secretion stimulation was -0.75% (inactive). Also, the viability decrease in assay [3] was 18.8% (inactive). Moreover, the tube area decrease in assay [4] was -7.2% (inactive). For the same compound, the GLP1 secretion stimulation in assay [5] was 2.1% (inactive). The inhibition of viability in assay [6] was -5.1% (inactive). In addition, the figures for the viability decrease (inhibition) in assay [7] and in assay [8] were -15.1% (inactive) and -5.8% (inactive), respectively.

For the compound `CC[C@@]1(O)C(=O)OCc2c1cc1n(c2=O)Cc2c-1nc1ccccc1c2/C=N/OC(C)(C)C`, the nuclear beta-catenin stimulation in assay [1] (at 10 µM) was 38.7% (active); in assay [1] (stimulation, at 2 µM), 59.7%. In addition, the insulin secretion stimulation in assay [2] is 2.9% (inactive). In addition, in assay [3], the viability decrease is -17.1% (active). The tube area decrease in assay [4] is 59.9% (active). In assay [5], the GLP1 secretion stimulation is 14.3% (inactive). Besides, the inhibition of viability in assay [6] was 35% (active). In addition, the viability decrease (inhibition) is 64.5% (active) in assay [7] and 76.5% (active) in assay [8].

Take `COCCc1ccc(OCC2CO2)cc1` (centres undefined): the nuclear beta-catenin stimulation is 0.9% (inactive) in assay [1] (at 10 µM) and 0.3% in assay [1] (stimulation, at 2 µM). Further, the insulin secretion stimulation in assay [2] was 0.8% (inactive). Moreover, the viability decrease in assay [3] was -8% (inactive). The tube area decrease in assay [4] was -12.7% (inactive). For the same compound, the GLP1 secretion stimulation in assay [5] was 0.8% (inactive). Also, the inhibition of viability in assay [6] was -0.6% (inactive). The viability decrease (inhibition) was 14.3% (inactive) in assay [7] and 3.3% (inactive) in assay [8].

With `CCOC(=O)OCC/C(SC(=O)OCC)=C(\C)N(C=O)Cc1cnc(C)nc1N`, the nuclear beta-catenin stimulation was 1.8% (inactive) in assay [1] (at 10 µM) and 0.3% in assay [1] (stimulation, at 2 µM). Besides, the insulin secretion stimulation in assay [2] was 1.5% (inactive). For the same compound, the viability decrease in assay [3] is 2.5% (inactive). Besides, the tube area decrease in assay [4] is -11% (inactive). In addition, the GLP1 secretion stimulation in assay [5] was 2.9% (inactive). Moreover, the inhibition of viability in assay [6] was -0.4% (inactive). The viability decrease (inhibition) in assay [7] is -22.7% (inactive); in assay [8], -10.1% (inactive).

As for `O=C(O)c1ccccc1-c1ccc(C(F)(F)F)cc1`, the nuclear beta-catenin stimulation in assay [1] (at 10 µM) was 2.2% (inactive); in assay [1] (stimulation, at 2 µM), 0.7%. The insulin secretion stimulation in assay [2] was -0.1% (inactive). In addition, the viability decrease in assay [3] was -52.5% (inactive). For the same compound, the tube area decrease in assay [4] is 21.5% (inactive). Moreover, the GLP1 secretion stimulation in assay [5] is 5.5% (inactive). In assay [6], the inhibition of viability is -0.77% (inactive). Also, the values for the viability decrease (inhibition) in assay [7] and in assay [8] were 31.1% (inactive) and -11.8% (inactive), respectively.

Take `CCCCCCCC[N+](C)(C)CCCCCCCC`: the nuclear beta-catenin stimulation is -3.8% (inactive) in assay [1] (at 10 µM) and 34.4% in assay [1] (stimulation, at 2 µM). The insulin secretion stimulation in assay [2] was -3% (inactive). In addition, the viability decrease in assay [3] was 99.5% (active). Moreover, in assay [4], the tube area decrease is 108% (active). In assay [5], the GLP1 secretion stimulation was -2.7% (inactive). Also, in assay [6], the inhibition of viability is 99.6% (active). Also, the viability decrease (inhibition) in assay [7] is 102% (active); in assay [8], 101% (active).

Consider `O=C(NN1CCCC1)NS(=O)(=O)c1ccc(Cl)cc1`, for which the nuclear beta-catenin stimulation was -0.5% (inactive) in assay [1] (at 10 µM) and -0.1% in assay [1] (stimulation, at 2 µM). The insulin secretion stimulation in assay [2] is 33.9% (active). Further, the viability decrease in assay [3] was -3.1% (inactive). The tube area decrease in assay [4] is 7% (inactive). In addition, the GLP1 secretion stimulation in assay [5] is -1.1% (inactive). The inhibition of viability in assay [6] is 14.2% (inactive). In addition, the viability decrease (inhibition) is 0% (inactive) in assay [7] and -2.8% (inactive) in assay [8].
